Test [1] can be described thus: Viability qHTS for spleen associated tyrosine kinase inhibitor (SYKi) naive MV4-11 cells (AID 1963823). Further: nearly all actives have a fitted effect of over 40% in size. Summed up: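 Viability of MV4-11 AML cells lacking prior SYK inhibitor exposure is scored by CellTiter-Glo luminescence following 72 hr compound incubation at 37 C, 5% CO2, seeded at 500 cells per well.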
For orientation: Quantitative high-throughput screening tests each substance at several concentrations.

Test [2] in a line: Viability qHTS for spleen associated tyrosine kinase inhibitor (SYKi) drug resistant MV4-11 cells (AID 1963824). Further: nearly all actives have a fitted effect of over 35% in size. Summed up: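 SYK-inhibitor-resistant MV4-11 AML cells were seeded at 500 per well onto compound and cultured 72 hours (37 °C, 5% CO2). CellTiter-Glo was then added, and after 10 min at room temperature, luminescence gave viability.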
The nature of test [3]: Cellular viability qHTS for adrenocortical cancer (ACC) cell line SW-13 (AID 1963989). Further: nearly all actives have a fitted effect of over 65% in size.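 On activity (max response): cells grown in serum-free medium with ITS supplement; on the % scale 0 is the no-effect control and ±100 the full control effect.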 The settings on record: SW-13 ACC cells viability, CellTiter-Glo, 48 h; activity (max response): hits give low values. The method in brief:
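Here, serum-free SW-13 cultures were dosed up to 46 uM. Following 48 h, ATP-dependent luminescence (CellTiter-Glo) reported viable cells, and logistic modeling produced IC50 values.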

Test [4] can be described thus: Cellular viability qHTS for adrenocortical cancer (ACC) cell line NCI-H295R (AID 1963990). Further: nearly all actives have a fitted effect of over 60% in size. Summed up: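 Viability of NCI-H295R after 48 h of treatment (final up to 46 uM) measured through cellular ATP luminescence.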

24 compounds from PubChem BioAssay (NCATS) can be followed below.

Values joined by “and” are separate entries in the source; they are usually repeats but may differ in a detail not shown here. Equal entries are not always repeated. Results filed as inconclusive are left out. Values without a mark were called inactive. Active and inactive are the calls of the source. The call rests on the fitted dose curve; in most records, active means well fitted curve in the direction sought with a large enough effect; inconclusive means small, poorly fitted or top-dose-only effect, or another doubt; inactive means no such curve, though single readings can be large; an effect the other way counts as inactive or inconclusive. Where a SMILES comes first, the peptide text is derived from it.
Potency means the concentration at half of the fitted maximal effect.

As to `COc1cc2nccc(Oc3ccc(NC(=O)c4cn(C(C)C)c(=O)n(-c5ccc(F)cc5)c4=O)cc3F)c2cc1OC`, the Potency in test [1] is 186 nM (active); in test [2], 468 nM (active). In test [3], the activity (max response) was 9.27%. In addition, the Potency result in test [4] is “inactive”.

Regarding `Nc1ccc(S(=O)(=O)c2ccc(N)cc2)cc1`, the Potency result in test [1], in test [2] and in test [4] was “inactive” throughout. Moreover, the activity (max response) in test [3] is 8.46%.

Take `CO[C@H]1/C=C\C=C(\C)C(=O)NC2=CC(=O)C(NCCN(C)C)=C(C[C@@H](C)C[C@H](OC)[C@H](O)[C@@H](C)/C=C(/C)[C@@H]1OC(N)=O)C2=O`: the Potency is 33.2 nM (active) in test [1], 83.3 nM (active) in test [2], 0.282 µM (active) in test [3] and 2 µM (active) in test [4].

In the case of `Cc1c(F)cc(C(=O)NC2CC2)cc1-c1ccc(C(=O)NCC(C)(C)C)cn1`, the Potency in test [1] was 164 nM (active); in test [2] it was 461 nM (active). Also, the activity (max response) in test [3] is 1.4%. Moreover, the Potency result in test [4] was “inactive”.

`COc1ccc(Cl)cc1C(=O)NCCc1ccc(S(=O)(=O)NC(=O)NC2CCCCC2)cc1`: the Potency entry in test [1], in test [2] and in test [4] was “inactive” in each case. For the same compound, the activity (max response) in test [3] is -4.38%.

With `CCCCOC(=O)CC(CC(=O)OCCCC)(OC(C)=O)C(=O)OCCCC`, the Potency entry in test [1], in test [2] and in test [4] was “inactive” each time. Besides, the activity (max response) in test [3] is 12.7%.

`NCc1ccc(S(N)(=O)=O)cc1`: the Potency result in test [1], in test [2] and in test [4] was “inactive” throughout. Further, the activity (max response) in test [3] was -8.11%.

On to `O=C(NCCCNc1nc(Nc2cccc(CN3CCOCC3)c2)ncc1C1CC1)C1CCC1`, for which the figures for the Potency in test [1] and in test [2] were 132 nM (active) and 291 nM (active), respectively. For the same compound, the activity (max response) in test [3] is 10.1%. For the same compound, the Potency entry in test [4] was “inactive”.

With `O=C(c1ccccc1)c1ccccc1`, the Potency result in test [1], in test [2] and in test [4] was “inactive” throughout. In addition, the activity (max response) in test [3] was 13.9%.

For the compound `CC(=O)N[C@@H](CO)C(=O)N[C@@H](CC(=O)O)C(=O)N[C@@H](CCCCN)C(=O)N1CCC[C@H]1C(=O)O` (Ac-SDKP-OH), the Potency result in test [1], in test [2] and in test [4] was “inactive” each time. For the same compound, in test [3], the activity (max response) was 0.638%.

As for `CC(C)c1c(C(=O)Nc2ccccc2)c(-c2ccccc2)c(-c2ccc(F)cc2)n1CC[C@@H](O)C[C@@H](O)CC(=O)O`, the Potency in test [1] is 2.99 µM (active) and 1.93 µM (active) and 1.82 µM (active); in test [2] it was 2.11 µM (active) and 1.09 µM (active) and 910 nM (active). Further, in test [3], the activity (max response) was -20.9% and -15.4%. Further, in test [4], the Potency entry is “inactive”.

As for `O=C(/C=C/c1ccc(Cl)cc1)N1CCC2(CC1)CN(Cc1ccc(Cl)c(Cl)c1)C(=O)O2`, the Potency in test [1] was 18600 nM (active); in test [2], 11800 nM (active). Besides, the activity (max response) in test [3] was -3.3%. Besides, the Potency result in test [4] is “inactive”.

Regarding `C=CC(=O)Nc1cccc(Nc2nc(Nc3ccc(N4CCN(C(C)=O)CC4)cc3OC)ncc2C(F)(F)F)c1`, the Potency in test [1] is 1.64 µM (active) and 1.05 µM (active); in test [2], 1.84 µM (active) and 1.86 µM (active); in test [3] it was 2.24 µM (active); in test [4] it was 3.55 µM (active).

With `N#Cc1cc(NC(=O)C(=O)O)c(Cl)c(NC(=O)C(=O)O)c1`, the Potency result in test [1], in test [2] and in test [4] was “inactive” throughout. Further, in test [3], the activity (max response) is 14%.

Turning to `CCN(CC)CCOC(=O)c1ccc(N)cc1`, the Potency result in test [1], in test [2] and in test [4] was “inactive” throughout. The activity (max response) in test [3] is 7.42%.

For `CC(C)CCCC(C)NCCC(C)C` (stereo unspecified), the Potency entry in test [1], in test [2] and in test [4] was “inactive” each time. Besides, the activity (max response) in test [3] was -7.26%.

As to `CCC(CC)CC1(C(=O)Nc2ccccc2SC(=O)C(C)C)CCCCC1`, the Potency result in test [1], in test [2] and in test [4] was “inactive” each time. In test [3], the activity (max response) is 9.72%.

As to `CN1CCN(C(=O)c2ccc(-c3ccc4c(C=O)c(O)ccc4c3)s2)CC1`, the Potency was 16600 nM (active) in test [1] and 14800 nM (active) in test [2]. The activity (max response) in test [3] was 9.42%. Also, in test [4], the Potency entry was “inactive”.

For `CC(C)Cn1cnc2c1c(=O)n(C)c(=O)n2C`, the Potency result in test [1], in test [2] and in test [4] was “inactive” throughout. In test [3], the activity (max response) was -11.6%.

On to `COc1cc(Cc2cnc(N)nc2N)cc(OC)c1OC`, for which the Potency result in test [1], in test [2] and in test [4] was “inactive” throughout. Further, the activity (max response) in test [3] is -3.43%.

For `CN1C(=O)N[C@H](Cc2c[nH]c3c(Cl)cccc23)C1=O`, the Potency result in test [1], in test [2] and in test [4] was “inactive” in each case. Moreover, the activity (max response) in test [3] was -3.83%.

On to `Cc1ccc(-c2ncc(Cl)cc2-c2ccc(S(C)(=O)=O)cc2)cn1`, for which the Potency entry in test [1], in test [2] and in test [4] was “inactive” throughout. Also, the activity (max response) in test [3] is 3.04% and -7.76%.

Turning to `COc1cc2ncnc(Oc3cccc(NC(=O)Nc4cc(C(C)(C)C(F)(F)F)on4)c3)c2cc1OC`, the Potency in test [1] is 164 nM (active); in test [2] it was 291 nM (active). In test [3], the activity (max response) was -26.2%. For the same compound, the Potency entry in test [4] is “inactive”.

As to `CC(C)=CCC[C@](C)(O[C@@H]1O[C@H](CO[C@@H]2O[C@H](CO)[C@@H](O)[C@H](O)[C@H]2O)[C@@H](O)[C@H](O)[C@H]1O)[C@H]1CC[C@]2(C)[C@@H]1[C@H](O)C[C@@H]1[C@@]3(C)CC[C@H](O[C@@H]4O[C@H](CO)[C@@H](O)[C@H](O)[C@H]4O[C@@H]4O[C@H](CO)[C@@H](O)[C@H](O)[C@H]4O)C(C)(C)[C@@H]3CC[C@]12C`, the Potency result in test [1], in test [2] and in test [4] was “inactive” each time. The activity (max response) in test [3] is -6.63%.
